The other results are listed elsewhere or left out. Results filed as inconclusive are left out. The source made the active and inactive calls. Calls follow the shape of the dose curve; as a rule, active = well fitted curve in the direction sought with a large enough effect; inconclusive = small, poorly fitted or top-dose-only effect, or effect the other way, or another doubt; inactive = no such curve, though single readings can be large or run the other way.
experiment: High Content Assay for Compounds that inhibit the Assembly of the Perinucleolar Compartment: PC3M Caspase 3/7 Activation; details: PC3M-GFP caspase 3/7 activation, luminescence, 24 h; series mostly up to 46.1 µM
Description: High Content Assay for Compounds that inhibit the Assembly of the Perinucleolar Compartment NIH Chemical Genomics Center [NCGC] NIH Molecular Libraries Probe Centers Network [MLPCN] MLPCN Grant: MH082371-01A2 Assay Submitter (PI): Sui Huang, Northwestern University, Feinberg School of Medicine, Cell and Molecular Biology, Chicago, Illinois. The perinucleolar compartment (PNC) is a non-membrane-bound nuclear subdomain that is associated with but structurally distinct from the nucleolus. The PNC is a heritable trait, in which the number of PNCs per cell in daughter cells often mimics that of their mother cells. The PNC is heterogeneous in shape, is stable through interphase, disassembles during mitosis, and reassembles in early G1. The PNC is concentrated with newly synthesized RNA polymerase III (pol III) RNAs (MRP RNA, RNAse P H1 RNA, hY RNAs[hY1, 2, 5], Alu RNA, and SRP [7SL] RNA) and RNA binding proteins (nucleolin, PTB, CUG-BP, KSRP, Raver1, Raver2, and Rod). […] Extensive in vitro studies have shown that the PNC is unique to tumor cells and preferentially forms in tumor cells derived from solid tissues. Examination of cancer cell lines from various origins and malignant capacities has shown that PNC prevalence correlates with the malignancy of tumors and has the potential to be developed as a pan-cancer prognostic marker. […] Although the PNC is associated with a DNA locus and a handful of components have been identified, much remains to be investigated regarding the structure and function of the PNC and its mechanistic link to cancer. We have previously shown that PNC prevalence reduction is a valid strategy to identify compounds that can be used to study the structure and function of the PNC. It is necessary, however, to create a screening platform that is able to test a large number of compounds in an automated fashion. Here we report the development and robustness of an automated whole-cell phenotypic image-based screening assay that is capable of identifying such compounds. We conducted a followup assay to measure the effects of the lead candidates on Caspase 3/7 activation using a luminescent Caspase kit (Caspase 3/7 Glo). The highly metastatic PC3M-GFP reporter cell line was used in this study.
Caspase 3/7 Assay 1. Cells at a density of 75-90% confluency in T175 flasks were harvested using 7 ml TrypLE Express cell dissociation reagent. After dissociation (5 minutes room temperature incubation) 10 ml of complete media was added to the TrypLE/cell suspension. The liquid was transferred to a 50 ml Conical tube and cells were pelleted at 1000 RPM for 5 min. Supernatant was removed and cells were resuspended to a final density of 150-200 cells/ul in complete media. 2. Cells were plated in 5 ul volume (2000 cells/well) into 1536 well White solid bottom plates and allowed to recover and adhere at 37 C in a humidified 5% CO2 incubator for 4 hours. 3. After 4 hour incubation, compound libraries (23 nl of […] in columns 5-48) were transferred to the plates in duplicate using a 1536 well pintool. Camptothecin positive control (59 uM final) was added to column 2 and 1:3 dilutions of camptothecin was added to column 3. DMSO negative controls were present in columns 1 and 4. 4. After a 24 hour incubation in the 37 C incubator, all wells were treated with 3 ul of Caspase Glo 3/7 reagent using a multidrop combi dispenser (ThermoFisher). Bubbles that formed during dispensing were removed by spinning the plates for 1 minutre at 1500 RPM on a table top centrifuge. Plates were incubated at room temperature for 5 minutes. 5. Luminescencent signal was detected on a Viewlux CCD based imager (PerkinElmer) with a clear filter and a 30 second integration time. The The PC3M cell line stably expressing the PTB-GFP was provided by Sui Huang of Northwestern University. The media and cell culture reagents were purchased from Invitrogen (Carlsbad, CA). […]

outcome, inactive:
N=c1c2c(-c3ccccc3)c(-c3ccccc3)n(Cc3ccccc3)c2ncn1CCCO
COC(=O)c1ccc(CSc2ccccc2C)o1
CC1(c2cccc([N+](=O)[O-])c2)CC(C)(C)N(C(=O)c2ccccc2)c2ccccc21 (stereo unspecified)
Cn1c2ccccc2c(=O)c2c(=O)n(Cc3ccco3)c(COc3ccccc3)nc21
CCOC(=O)c1c(-c2cccc(C)c2)csc1NC(=O)c1c(-c2ccccc2)noc1C
COC(=O)C1=C(C)N(c2ccc(Br)cc2)C(=O)/C1=C\c1ccco1
